Reference: the supplement of paper PMC6555819

Experiments:
Test in all cases: PBM binding z-score (relative to random genomic background probes); higher = stronger binding; sequences stand for … in GC…GCGATTGACAGCGTAGAATGAAGG
[1] = system: FXR:RXRa (NR concentration 270 nM, RXRa partner concentration 90 nM)
In short: (§1)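 Probes were double-stranded and carried 34-nt variable regions with direct-repeat seeds, single-nucleotide variants, half-site ablations and random human genomic background sequences, printed on custom Agilent 4×180K protein-binding microarrays. Arrays were incubated 1 h with ligand-free nuclear receptor dimers in PBS pH 7.4, 2% milk, 0.02% Triton X-100, 1 mM DTT, 0.2 mg/mL BSA and 0.4 mg/ml salmon testes DNA. Antibodies against each partner (one per run) detected binding, and scanned fluorescence was regression-normalized. Binding z-scores use the random background probes as reference.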

[2] = system: LXRa:RXRa (NR concentration 270 nM, RXRa partner concentration 90 nM)
In short: as §1

[3] = system: LXRa homodimer (NR concentration 270 nM)
In short: as §1

[4] = system: LXRb:RXRa (NR concentration 270 nM, RXRa partner concentration 90 nM)
In short: as §1

[5] = system: LXRb homodimer (NR concentration 270 nM)
In short: as §1

[6] = system: PPARa:RXRa (NR concentration 270 nM, RXRa partner concentration 90 nM)
In short: as §1

[7] = system: PPARg:RXRa (NR concentration 180 nM, RXRa partner concentration 90 nM)
In short: as §1

[8] = system: PPARg:RXRa 270nM:90nM, anti-RXR (NR concentration 270 nM, RXRa partner concentration 90 nM)
In short: as §1

[9] = system: PPARg:RXRa 30nM:10nM, anti-RXR (NR concentration 30 nM, RXRa partner concentration 10 nM)
In short: as §1

[10] = system: PPARg:RXRa 90nM:30nM, anti-RXR (NR concentration 90 nM, RXRa partner concentration 30 nM)
In short: as §1

[11] = system: PPARg:RXRa DBDmut IVT, anti-RXR (DBD mutation: RXRa K156A/R161A, NR concentration 270 nM, RXRa partner concentration 90 nM)
In short: as §1

[12] = system: PPARg:RXRa IVT, anti-PPARg (NR concentration 270 nM, RXRa partner concentration 90 nM)
In short: as §1

[13] = system: PPARg DBDmut:RXRa IVT, anti-PPARg (DBD mutation: PPARg1 K132A/R137A, NR concentration 270 nM, RXRa partner concentration 90 nM)
In short: as §1

[14] = system: PPARg DBDmut IVT, anti-PPARg (DBD mutation: PPARg1 K132A/R137A, NR concentration 270 nM)
In short: as §1

[15] = system: PPARg homodimer (NR concentration 180 nM)
In short: as §1

[16] = system: PXR:RXRa (NR concentration 270 nM, RXRa partner concentration 90 nM)
In short: as §1

[17] = system: PXR homodimer (NR concentration 270 nM)
In short: as §1

[18] = system: RARa:RXR (NR concentration 270 nM, RXRa partner concentration 90 nM)
In short: as §1

[19] = system: RARa homodimer (NR concentration 270 nM)
In short: as §1

[20] = system: RARb:RXRa (NR concentration 270 nM, RXRa partner concentration 90 nM)
In short: as §1

| Sequence | PBM binding z-score [1] | PBM binding z-score [2] | PBM binding z-score [3] | PBM binding z-score [4] | PBM binding z-score [5] | PBM binding z-score [6] | PBM binding z-score [7] | PBM binding z-score [8] | PBM binding z-score [9] | PBM binding z-score [10] | PBM binding z-score [11] | PBM binding z-score [12] | PBM binding z-score [13] | PBM binding z-score [14] | PBM binding z-score [15] | PBM binding z-score [16] | PBM binding z-score [17] | PBM binding z-score [18] | PBM binding z-score [19] | PBM binding z-score [20] |
| --- | --- | --- | --- | --- | --- | --- | --- | --- | --- | --- | --- | --- | --- | --- | --- | --- | --- | --- | --- | --- |
| CAAACTAGGTCATTGACAGGACAGTGAATAGTAA | 4.7 | 3.38 | 0.946 | 2.29 | 0.688 | 4.71 | 7.82 | 6.85 | 3.97 | 6.16 | 8.37 | 8.3 | 2.39 | 1.76 | 2.3 | 1.73 | 0.252 | 2.35 | 0.262 | 3.75 |
| CAGCCTAGGTCAGGGGCAGTATAGGAGGAACGTT | 2.14 | 1.38 | -0.331 | 1.27 | -0.805 | 2.38 | 1.3 | 1.75 | 0.184 | 0.954 | 1.2 | 1.71 | -0.201 | -0.982 | 1.41 | 0.677 | -0.048 | 1.33 | 0.0151 | 3.5 |
| TCATATAGGTAAAGGTGACAGTCGAACGATATGA | 0.847 | 1.04 | 0.0349 | 0.847 | -0.211 | 2.88 | 3.72 | 4.32 | 4.16 | 4.4 | 4.04 | 4.07 | 1.74 | 1.19 | 0.889 | 0.897 | 0.245 | 1.44 | 0.76 | 1.9 |
| TCTCGTAGGACACGAAGGTCAGAGCTTTCCAGAG | 0.999 | 0.907 | 0.334 | 1.08 | -0.838 | 1.85 | 0.478 | 1.91 | 2.61 | 2.45 | 1.67 | 1.28 | -0.564 | -1.07 | 0.78 | 1.35 | -0.171 | 1.75 | -0.101 | 2.89 |
| CCTGTTAGGTCAATGGTCAGCTAAAGCAGCTCGC | 3.84 | 2.92 | 0.645 | 2.06 | 1.38 | 3.49 | 3.07 | 4.36 | 2.03 | 3.91 | 3.49 | 3.13 | -0.195 | -0.0792 | 2.54 | 1.43 | 0.214 | 2.39 | 1.21 | 4.14 |
| GCTGCTAGGGCAGGTTGGTCAGCTAACGGGTACG | -0.531 | -0.752 | -0.652 | -1.01 | -0.94 | -0.594 | -0.438 | -0.678 | -1.11 | -1.1 | 0.814 | 0.109 | -1.41 | -2.26 | -0.535 | -0.732 | -0.597 | -0.985 | -1.07 | 1.16 |
| TTACCAAGTTGAAAGGTCGTTGATGCACGCCTTG | 2.79 | 2.74 | 0.48 | 2.17 | -0.00674 | 3.78 | 4.15 | 5.58 | 3.84 | 5.07 | 0.565 | 1.78 | -0.471 | 0.0768 | 1.5 | 3.35 | 0.56 | 4.05 | 0.532 | 2.34 |
| TTACCAAGGTGAGGTGAGGTCGTTGATCCAACTC | 2.75 | 1.64 | -0.251 | 1.2 | -0.802 | 2.03 | 0.585 | 1.25 | 0.427 | 0.705 | 1.36 | 2.9 | -0.05 | -0.0548 | 0.645 | 4.64 | 0.773 | 2.2 | -0.25 | 1.93 |
| CCTACTGTGCCACGAAAGGTCATTGATTCAGTGA | 3.98 | 5.43 | 5.47 | 4.73 | 1.31 | 4.62 | 3.72 | 4.36 | 2 | 3.59 | 5.18 | 4.39 | 0.906 | 0.678 | 3.62 | 5.32 | 1.94 | 5.05 | 1.63 | 3.96 |
| CCGACTGGCGCAGAAAGGTTACCATACCATCCGG | 0.0917 | 0.658 | -0.132 | 0.749 | -1.07 | 1.8 | 0.613 | 1.16 | -0.315 | 0.337 | -0.18 | -0.419 | -0.533 | -1.05 | 0.499 | 0.354 | -0.51 | 1.14 | -0.466 | 1.35 |
| CCTTACGGGTCAAGGATATAGCACGGGTGGTACG | 4.77 | 2.96 | 0.0404 | 2.45 | -0.392 | 4.52 | 3.82 | 3.92 | 1.14 | 2.66 | 1.81 | 3.02 | 0.42 | -0.469 | 1.43 | 2.54 | 0.0549 | 3.44 | 0.583 | 3.88 |
| GTACCAAGGCGAATAGGTCGTTGATGAGTAGGCG | -0.145 | -0.392 | -0.286 | -0.382 | -0.895 | 0.351 | 0.461 | -0.0926 | -0.512 | -0.516 | -0.264 | -0.208 | -0.611 | -1.17 | -0.305 | -0.106 | -0.0295 | 0.507 | -0.623 | 0.291 |
| TCTCGCAGGCCAGAGGGTCACTCAAGAGGTACGG | 1.04 | 1.1 | -0.517 | 1.02 | -1.09 | 2.32 | 0.92 | 1.95 | 2.05 | 1.91 | 0.998 | 0.394 | -0.712 | -0.719 | 0.381 | 1.62 | -0.348 | 2.25 | -0.311 | 2.45 |
| TTACCAAGGTGAAGGTCATTGATCCCTCTGTAGA | 4.39 | 4.39 | 2.26 | 3.7 | -0.235 | 4.36 | 5.26 | 5.49 | 3.52 | 5.38 | 2.03 | 4.57 | 1.28 | -0.00818 | 2.06 | 3.74 | 0.712 | 3.95 | 0.469 | 3.88 |
